Values joined by “and” are separate entries in the source; they are usually repeats but may differ in a detail not shown here. Equal entries are not always repeated. Screen size: about 5,500 compounds; about 2,000 (36%) were called active. Inconclusive results (about 18%) are left out. The list shows a part of the results. A number with no mark means an inactive call. Cut-off read from the data, not from the text of the source: active = normalized growth mostly below about 0.91 (no sharp cut-off); inconclusive = no clear call, values can overlap the other calls; inactive = mostly above about 0.92.
Experiment: chemical genetic growth profiling, strain panel (AID 1159580);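 note: tested at 20 µM; growth read once vehicle control cultures reached saturation at 30 °C; 1 = growth at the plate median or of vehicle wells; lower values mean less growth of the strain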
Settings: growth OD

CN(C)CCN(Cc1cccs1)c1ccccn1
normalized growth (S. cerevisiae deletion strains, locus YJR066W, strain TOR1, hits give low values): 0.82 (active) | normalized growth (S. cerevisiae deletion strains, locus YJR075W, strain HOC1, hits give low values): 0.98 and 1.01 | normalized growth (S. cerevisiae deletion strains, locus YKL009W, strain mrt4, hits give low values): 1.02 | normalized growth (S. cerevisiae deletion strains, locus YKL068W, hits give low values): 1.01 | normalized growth (S. cerevisiae deletion strains, locus YKL085W, strain MDH1 (second series), hits give low values): 0.997 | normalized growth (S. cerevisiae deletion strains, locus YKL085W, strain MDH1, hits give low values): 0.997 | normalized growth (S. cerevisiae deletion strains, locus YKL160W, strain elf1, hits give low values): 1.01 | normalized growth (S. cerevisiae deletion strains, locus YKL190W, strain CNB1, hits give low values): 0.985 | normalized growth (S. cerevisiae deletion strains, locus YKR001C, strain vps1, hits give low values): 0.986 | normalized growth (S. cerevisiae deletion strains, locus YKR026C, strain gcn3, hits give low values): 1.01 | normalized growth (S. cerevisiae deletion strains, locus YKR091W, strain srl3, hits give low values): 1 | normalized growth (S. cerevisiae deletion strains, locus YLL001W, strain dnm1, hits give low values): 1.01 | normalized growth (S. cerevisiae deletion strains, locus YLL026W, hits give low values): 1 | normalized growth (S. cerevisiae deletion strains, locus YLL041C, strain sdh2, hits give low values): 1.01 | normalized growth (S. cerevisiae deletion strains, locus YLR027C, strain aat2, hits give low values): 1.01 | normalized growth (S. cerevisiae deletion strains, locus YLR039C, strain RIC1, hits give low values): 1.03 | normalized growth (S. cerevisiae deletion strains, locus YLR058C, strain SHM2, hits give low values): 1.02 | normalized growth (S. cerevisiae deletion strains, locus YLR102C, strain apc9, hits give low values): 1.01 | normalized growth (S. cerevisiae deletion strains, locus YLR113W, strain HOG1, hits give low values): 0.995 | normalized growth (S. cerevisiae deletion strains, locus YLR221C, strain rsa3, hits give low values): 1.01 | normalized growth (S. cerevisiae deletion strains, locus YLR258W, strain gsy2, hits give low values): 1.01 | normalized growth (S. cerevisiae deletion strains, locus YLR262C, strain YPT6 (second series), hits give low values): 1.01 | normalized growth (S. cerevisiae deletion strains, locus YLR262C, strain YPT6, hits give low values): 1.11 | normalized growth (S. cerevisiae deletion strains, locus YLR268W, strain sec22, hits give low values): 1.01 | normalized growth (S. cerevisiae deletion strains, locus YLR320W, strain mms22, hits give low values): 1.04 | normalized growth (S. cerevisiae deletion strains, locus YLR330W, strain CHS5, hits give low values): 1 | normalized growth (S. cerevisiae deletion strains, locus YLR342W, strain FKS1 (second series), hits give low values): 1.04 | normalized growth (S. cerevisiae deletion strains, locus YLR342W, strain FKS1, hits give low values): 1.01 | normalized growth (S. cerevisiae deletion strains, locus YLR357W, strain rsc2, hits give low values): 1.03 | normalized growth (S. cerevisiae deletion strains, locus YLR370C, strain arc18, hits give low values): 1.02 | normalized growth (S. cerevisiae deletion strains, locus YLR371W, strain rom2, hits give low values): 1.01 | normalized growth (S. cerevisiae deletion strains, locus YLR384C, strain iki3, hits give low values): 1.01 | normalized growth (S. cerevisiae deletion strains, locus YLR418C, strain cdc73, hits give low values): 1.02 | normalized growth (S. cerevisiae deletion strains, locus YML016C, strain PPZ1, hits give low values): 1.01 | normalized growth (S. cerevisiae deletion strains, locus YML032C, strain rad52, hits give low values): 0.988 | normalized growth (S. cerevisiae deletion strains, locus YML120C, strain ndi1, hits give low values): 1.01 | normalized growth (S. cerevisiae deletion strains, locus YML124C, strain tub3, hits give low values): 1.01 | normalized growth (S. cerevisiae deletion strains, locus YMR058W, strain fet3, hits give low values): 1.01 | normalized growth (S. cerevisiae deletion strains, locus YMR078C, strain ctf18, hits give low values): 1.02 | normalized growth (S. cerevisiae deletion strains, locus YMR125W, strain sto1, hits give low values): 1.01 | normalized growth (S. cerevisiae deletion strains, locus YMR129W, hits give low values): 1.01 | normalized growth (S. cerevisiae deletion strains, locus YMR205C, strain PFK2, hits give low values): 1.02 | normalized growth (S. cerevisiae deletion strains, locus YMR223W, strain ubp8, hits give low values): 1.05 | normalized growth (S. cerevisiae deletion strains, locus YMR231W, strain pep5, hits give low values): 1.01 | normalized growth (S. cerevisiae deletion strains, locus YMR307W, strain GAS1, hits give low values): 1.02 | normalized growth (S. cerevisiae deletion strains, locus YNL067W, strain RPL9B, hits give low values): 0.997 | normalized growth (S. cerevisiae deletion strains, locus YNL071W, strain lat1, hits give low values): 1 | normalized growth (S. cerevisiae deletion strains, locus YNL128W, strain TEP1, hits give low values): 1.02 | normalized growth (S. cerevisiae deletion strains, locus YNL153C, strain GIM3, hits give low values): 0.989 and 1.02 | normalized growth (S. cerevisiae deletion strains, locus YNL175C, strain NOP13, hits give low values): 1.02 | normalized growth (S. cerevisiae deletion strains, locus YNL183C, strain NPR1, hits give low values): 0.886 | normalized growth (S. cerevisiae deletion strains, locus YNL197C, strain WHI3, hits give low values): 0.992 | normalized growth (S. cerevisiae deletion strains, locus YNL209W, strain ssb2, hits give low values): 1 | normalized growth (S. cerevisiae deletion strains, locus YNL224C, strain SQS1, hits give low values): 1.01 | normalized growth (S. cerevisiae deletion strains, locus YNL233W, strain BNI4, hits give low values): 0.986 | normalized growth (S. cerevisiae deletion strains, locus YNL248C, strain rpa49, hits give low values): 1.02 | normalized growth (S. cerevisiae deletion strains, locus YNL250W, strain rad50, hits give low values): 1.02 | normalized growth (S. cerevisiae deletion strains, locus YNL271C, strain bni1, hits give low values): 1.01 | normalized growth (S. cerevisiae deletion strains, locus YNL298W, strain CLA4, hits give low values): 1.01 | normalized growth (S. cerevisiae deletion strains, locus YNL307C, strain MCK1, hits give low values): 1.02 | normalized growth (S. cerevisiae deletion strains, locus YNL322C, strain KRE1 (second series), hits give low values): 1.01 | normalized growth (S. cerevisiae deletion strains, locus YNL322C, strain KRE1, hits give low values): 0.991 | normalized growth (S. cerevisiae deletion strains, locus YNR049C, strain mso1, hits give low values): 1.02 | normalized growth (S. cerevisiae deletion strains, locus YNR052C, strain pop2, hits give low values): 1.01 | normalized growth (S. cerevisiae deletion strains, locus YOL006C, strain TOP1, hits give low values): 0.902 | normalized growth (S. cerevisiae deletion strains, locus YOL012C, strain htz1): 0.737 | normalized growth (S. cerevisiae deletion strains, locus YOL147C, strain pex11, hits give low values): 1.02 | normalized growth (S. cerevisiae deletion strains, locus YOR001W, strain rrp6, hits give low values): 1 | normalized growth (S. cerevisiae deletion strains, locus YOR061W, strain CKA2, hits give low values): 1.01 | normalized growth (S. cerevisiae deletion strains, locus YOR069W, strain VPS5, hits give low values): 1.01 | normalized growth (S. cerevisiae deletion strains, locus YOR070C, strain gyp1, hits give low values): 1.01 | normalized growth (S. cerevisiae deletion strains, locus YOR080W, strain dia2, hits give low values): 1 | normalized growth (S. cerevisiae deletion strains, locus YOR083W, strain WHI5 (second series), hits give low values): 1.01 | normalized growth (S. cerevisiae deletion strains, locus YOR083W, strain WHI5, hits give low values): 1.01 | normalized growth (S. cerevisiae deletion strains, locus YOR106W, strain vam3, hits give low values): 0.998 | normalized growth (S. cerevisiae deletion strains, locus YOR136W, strain idh2, hits give low values): 1.01 | normalized growth (S. cerevisiae deletion strains, locus YOR144C, strain elg1, hits give low values): 1.01 | normalized growth (S. cerevisiae deletion strains, locus YOR184W, strain ser1, hits give low values): 1.01 | normalized growth (S. cerevisiae deletion strains, locus YOR231W, strain MKK1, hits give low values): 0.88 | normalized growth (S. cerevisiae deletion strains, locus YOR265W, strain rbl2, hits give low values): 1.01 | normalized growth (S. cerevisiae deletion strains, locus YOR270C, strain vph1, hits give low values): 1 | normalized growth (S. cerevisiae deletion strains, locus YOR290C, strain snf2, hits give low values): 1.01 | normalized growth (S. cerevisiae deletion strains, locus YOR316C, strain cot1, hits give low values): 1.01 | normalized growth (S. cerevisiae deletion strains, locus YPL051W, strain arl3, hits give low values): 1.01 | normalized growth (S. cerevisiae deletion strains, locus YPL055C, strain LGE1, hits give low values): 0.929 | normalized growth (S. cerevisiae deletion strains, locus YPL078C, strain atp4, hits give low values): 1 | normalized growth (S. cerevisiae deletion strains, locus YPL106C, strain sse1, hits give low values): 1 | normalized growth (S. cerevisiae deletion strains, locus YPL240C, strain hsp82, hits give low values): 1.01 | normalized growth (S. cerevisiae deletion strains, locus YPL256C, strain CLN2, hits give low values): 0.98 | normalized growth (S. cerevisiae deletion strains, locus YPR119W, strain clb2, hits give low values): 1.01 | normalized growth (S. cerevisiae deletion strains, locus YPR141C, strain kar3, hits give low values): 1 | normalized growth (S. cerevisiae deletion strains, locus YPR163C, strain tif3, hits give low values): 1.01 | normalized growth (S. cerevisiae deletion strains, locus YPR167C, strain met16, hits give low values): 1.01 | normalized growth (S. cerevisiae deletion strains, strain wtn01, hits give low values): 1.01 | normalized growth (S. cerevisiae strains, strain wild type, hits give low values): 1
